# Measurements reported in PubChem BioAssay (Tox21).
# Values joined by “and” are separate entries in the source; they are usually repeats but may differ in a detail not shown here. Equal values may be shown once. Results filed as inconclusive are left out. More than one record can exist for a structure, and the calls need not agree. Active and inactive are the calls of the source. Calls come from the whole dose curve; as a rule, active = well fitted cell-killing curve with a large enough effect in the repeat runs; inconclusive = weak or mixed curves, or effect the other way; inactive = no such curve, though single readings can be large or run the other way.
# Assay: qHTS assay to identify small molecule agonists of the vitamin D receptor (VDR) signaling pathway - cell viability counter screen (AID 743224); note: nearly all actives have a fitted effect of over 50% in size
# Conditions: VDR-bla HEK293T viability, CellTiter-Glo luminescence, 16 h; series mostly up to 62.6 µM; activity change, negative = cytotoxicity: at the top concentration
# Text: U.S. Tox21 Program National Center for Advancing Translational Sciences [NCATS] NIH Chemical Genomics Center [NCGC] U.S. Environmental Protection Agency [EPA] National Institutes of Environmental Health Sciences [NIEHS] National Toxicology Program [NTP] U.S. Food and Drug Administration [FDA] Tox21 Assay Overview: The vitamin D receptor (VDR), a member of nuclear hormone receptor superfamily, plays a critical role in calcium homeostasis and bone metabolism. It is also involved in cell differentiation and growth, and thrombogenicity. […] The cytotoxicity of the Tox21 compound library against the VDR-bla cell line was tested in parallel by measuring the cell viability using CellTiter-Glo assay (Promega, Madison, WI) in the same wells.
# Tox21 Assay Protocol Summary: VDR-bla cells were dispensed at 2,000 cells/6 uL/well into black wall/clear-bottom 1536-well plates using a Multidrop Combi (Thermo Fisher Scientific, Waltham, MA) dispenser. After the assay plates were incubated at a 37C and 5% CO2 for 4 h, 23 nL of compounds dissolved in DMSO, positive controls or DMSO only was transferred to the assay plate by a Pintool station (Kalypsys, San Diego, CA). The plates were incubated at 37C and 5% CO2 for 16 h. After 1 uL of LiveBLAzerTM B/G FRET substrate was added using a Bioraptr Flying Reagent Dispenser (FRD) workstation (Beckman Coulter, Indianapolis, IN, USA), the plates were incubated at room temperature for 2 h, and fluorescence intensity was measured by an Envision plate reader (PerkinElmer, Shelton, CT). For cell viability readout that measures cytotoxicity, 3 ul/well of CellTiter-Glo reagent was added into the assay plates using a FRD. After 30 min incubation at room temperature, the luminescence intensity in the plates was measured using a ViewLux (PerkinElmer) plate reader.
# % is set by controls: 0 for no effect and ±100 for the full control effect; potency is the fitted concentration of half-maximal effect.
SMILES,"activity change, negative = cytotoxicity",Potency
C=CCc1ccccc1O,-15.9% (inactive),–
CCCCCCCCCCCCN(C)C,7.51% (inactive),–
O=C(O)COc1cc(Cl)c(Cl)cc1Cl,-15.1% (inactive),–
COC1CC(=C(c2cccs2)c2cccs2)C[N+](C)(C)C1 (stereo not given),-2.82% (inactive),–
C[C@]12C=CC3=C4CCC(=O)C=C4CC[C@H]3[C@@H]1CC[C@@H]2O,-2.95% (inactive),–
CCCCC(CC)CO[N+](=O)[O-] (stereo not given),6.63% (inactive),–
NC(=O)CF,-4.8% (inactive),–
CCC1CCC(=O)O1 (stereo not given),-0.192% [at 81.1 µM] (inactive),–
C=CCOC(=O)C(C)(C)OC(=O)c1cc(-n2c(=O)cc(C(F)(F)F)n(C)c2=O)ccc1Cl,6.96% (inactive),–
CCCCCCCCCCCC[N+](C)(C)CCOc1ccccc1,–,24.6 µM (active) and inactive
Cc1ccc(N)c(C)c1,–,inactive
COc1cc(CC(C)N)c(OC)cc1Br (stereo not given),-6.07% [at 81.1 µM] (inactive),–
CC[N+]1(CCOC(=O)C(O)(c2ccccc2)c2ccccc2)CCCCC1,-2.53% (inactive),–
C[CH2][Hg][S]c1ccccc1C(=O)O,–,1.23 µM (active) and 2.11 µM (active)
Nc1cccc2ccccc12,–,inactive
CCCCOC(=O)CCC(=O)OCCCC,-1.17% (inactive),–
CC(CC(C(N)=O)(c1ccccc1)c1ccccc1)N(C)C (stereo not given),-3.15% (inactive),–
O=C(N[C@H]1CN2CCC1CC2)c1ccc2c(c1)OCCO2,0.417% (inactive),–
CNC(=O)Oc1cccc(N=CN(C)C)c1,0.756% (inactive),–
C[N+]1(CCF)[C@@H]2CC[C@H]1CC(OC(=O)C(O)(c1ccccc1)c1ccccc1)C2 (stereo not given in full),2.42% (inactive),–

SMILES,"activity change, negative = cytotoxicity",Potency
O=[N+]([O-])c1cc(Cl)c(Cl)cc1Cl,23.3% (inactive),–
O=C(Cc1ccccc1)OCCc1ccccc1,19.7% (inactive),–
ClCc1ccccc1Cl,2.29% [at 81.1 µM] (inactive),–
CC(=O)OC(c1ccccc1)C(Cl)(Cl)Cl (stereo not given),-13% (inactive),–
CC(C)(C#N)C(C)(C)C#N,-12.5% [at 81.1 µM] (inactive),–
C=CCc1ccc(OC(=O)Cc2ccccc2)c(OC)c1,2.99% (inactive),–
Nc1cc(Cl)cc(C(=O)O)c1Cl,–,inactive
O=C(O)C(F)(F)C(F)(F)C(F)(F)C(F)(F)C(F)(F)C(F)(F)C(F)(F)C(F)(F)F,-10.1% (inactive),–
C=CC(C)(CCC=C(C)C)OC(=O)c1ccccc1N (stereo not given),-3.98% [at 81.1 µM] (inactive),–
O=C(Cl)OCCOCCOC(=O)Cl,12.4% (inactive),–
OCCCl,11.2% (inactive),–
COC(=O)C1(O)c2ccccc2-c2ccccc21,0.112% (inactive),–
CCC1(C2=NCCN2)Cc2ccccc2O1 (stereo not given),0.103% (inactive),–
COc1cc(CC#N)cc(OC)c1OC,9.46% (inactive),–
O=C(O)c1ccc(=O)[nH]c1,5.72% (inactive),–
C=CCN1C[C@H](C)N([C@H](c2ccc(C(=O)N(CC)CC)cc2)c2cccc(OC)c2)C[C@H]1C,20.4% (inactive),–
CC(C)CCON=O,16.3% (inactive),–
O=C(N/N=C/c1ccc([N+](=O)[O-])o1)c1cc([N+](=O)[O-])cc([N+](=O)[O-])c1O,11.8% (inactive),–
c1ccc2sc(SNC3CCCCC3)nc2c1,13.9% (inactive),–
CN(C)N,1.07% (inactive),–
